# Data reported in PubChem BioAssay AID651946 (Broad Institute, 2012).
# Entries with a potency or affinity are not part of this list. Unmarked numbers belong to inactive results.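 The calls were made as follows: active = toxic compound whose fitted half-effect dose of signal loss is at most twice its top tested dose; inconclusive = flat fit losing 30 to 70% signal, or poor fit; inactive = the rest.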
# Assay: cytotoxicity in HeLa cells, dose response, cytotoxicity control, cell-based, plate reader, dry powder (AID 651946)
# Settings: HeLa viability, ATP luminescence (CellTiter-Glo), 48 h; series mostly up to 26 µM; activity change, negative = cytotoxicity: at the top concentration
row,Compound,"activity change, negative = cytotoxicity"
1,c1ccc(CSc2nnc(-c3cccnc3)o2)cc1,8.35%
2,c1ccc(-c2nnc(SCCN3CCN(c4ccccc4)CC3)o2)cc1,-6.89%
3,FC(F)(F)c1ccc(-c2nnc(SCc3ccccc3)o2)cc1,0.304%
4,Cc1ccccc1CSc1nnc(-c2ccccc2)o1,0.598%
5,Fc1ccc(CSc2nnc(-c3cccnc3)o2)cc1,12.1%
6,O=S(=O)(Cc1ccccc1)c1nnc(-c2ccccc2)o1,-6.44%
7,Fc1ccc(-c2nnc(SCc3ccccc3)o2)cc1,12.4%
8,Fc1ccc(-c2nnc(SCc3cn(-c4ccccc4)nn3)o2)cc1,-16%
9,c1ccc(CSc2nnc(-c3cnco3)o2)cc1,6.24%
10,c1ccc(CNCCSc2nnc(-c3ccccc3)o2)cc1,-6.02%
11,c1ccc(-c2nnc(SCCC3OCCCO3)o2)cc1,1.39%
12,CS(=O)(=O)c1cccc(-c2nnc(SCc3ccccc3)o2)c1,4.62%
13,N#Cc1ccccc1CSc1nnc(-c2ccccc2)o1,2.07%
14,CC(C)c1nnc(SCc2ccccc2)o1,8.34%
15,c1ccc(CSc2nnc(-c3ccccn3)o2)cc1,-8.45%
16,Brc1ccc(CSc2nnc(-c3ccccc3)o2)cc1,-1.08%
17,FC(F)(F)c1ccccc1CSc1nnc(-c2ccccc2)o1,-7.53%
18,c1ccc(-c2nnc(SCCN3CCCC3)o2)cc1,-0.13%

row,Compound,"activity change, negative = cytotoxicity"
1,CS(=O)(=O)c1ccc(CSc2nnc(-c3ccccc3)o2)cc1,5.79%
2,c1ccc(CSc2nnc(-c3cscn3)o2)cc1,3.73%
3,Clc1cccc(-c2nnc(SCc3ccccc3)o2)c1,5.52%
4,c1ccc(-c2ccc(CSc3nnc(-c4ccccc4)o3)cc2)cc1,-10.5%
5,c1ccc(CCc2nnc(-c3ccccc3)o2)cc1,13% [at 12 µM]
6,O=C(Cc1ccccc1)C(C(=O)c1nnc(-c2ccccc2)o1)c1ccccc1 (stereo unspecified),-1.18%
7,c1ccc(CSc2nnc(-c3ccncc3)o2)cc1,7.89%
8,Clc1ccccc1-c1nnc(SCc2ccccc2)o1,-12.7%
9,CN(Cc1ccccc1)c1nnc(-c2ccccc2)o1,-1.41%
10,COc1cccc(-c2nnc(SCc3ccccc3)o2)c1,-3.27%
11,CCSc1nnc(-c2ccccc2)o1,-0.855%
12,c1ccc(Cn2cc(CSc3nnc(-c4ccccc4)o3)nn2)cc1,-5.77%
13,c1ccc(CSc2ncc(-c3ccccc3)o2)cc1,6.4%
14,c1ccc(CSc2nnc(-c3cccnc3)o2)nc1,16.6%
15,c1ccc(Cn2cc(CSc3nnc(C4CCC4)o3)nn2)cc1,3.8%
16,COCCSc1nnc(-c2ccccc2)o1,6.23%
17,FC(F)(F)Oc1cccc(-c2nnc(SCc3ccccc3)o2)c1,2.45%
18,CSc1nnc(-c2ccccc2)o1,5.47% [at 120 µM]
